Only some compounds are listed: those with a hit (about 2.7% of all), similar ones and a draw of the others.
HIV Env fusion: inhibitors of HIV Env-mediated cell fusion | 1.1% of 360,000 active | inhibition, % at 12.3 µM | HeLa-JRFL Env/CEM21 cell fusion, luciferase;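 active = mean replicate inhibition score of at least 50 and every replicate individually at or above 50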
MITF act: MITF TRPM1 promoter activation in melanoma cells | SK-MEL-5 TRPM1-promoter luciferase, 24 h; % of positive control, neutral wells = 0 | activation, % at 12.5 µM | 0.75% of 300,000 active | AID 588334;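 active = mean activation of at least 80% with every replicate also reaching 80%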
Wnt bcat act: activators of Wnt/beta-catenin signaling | 1.2% of 300,000 active | activation, % at 9.35 µM | AID 743398 | Wnt/beta-catenin reporter cell assay, activator, plate reader; in the data active = activation above about 30%, passing the limit was not always enough
GSIS activator: primary screen for activators of insulin secretion dependent on glucose, INS-1E cells, GLuc reporter luminescence; INS-1E GLuc reporter insulin secretion, 2-3 h; activation, % at 16.6 µM; 0.61% of 370,000 active; AID 743287;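 active = lowest replicate activation of at least 40%, so every replicate reaches that level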
CFTR F508del cor: correctors of CFTR F508del function in bronchial epithelial cells; 0.36% of 350,000 active; AID 720511; activity (quench increase), % at 7.58 µM; CFBE cells, YFP halide quenching; stimulated with forskolin plus potentiator P3; % fluorescence drop versus neutral controls;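 active = mean added fluorescence quench of at least 8% versus neutral control, with both replicates also reaching 8%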;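 also: cells transiently co-express mutant CFTR-F508del with the halide-sensitive YFP; corrector assay measuring rescue of mutant channel to the surface after 24 h compound exposure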
Of the large screens only hits and unclear results are named; the others gave an inactive call; [ ] = dose if it differs, or a comment.

COCCNC(=O)c1cc(-c2ccc(-c3ccccc3)cc2)nc2ccccc12	CFTR F508del cor 9.9
CC(C)NC(=O)N(C)C[C@@H]1Oc2ccc(NC(=O)c3ccncc3)cc2CC(=O)N([C@H](C)CO)C[C@H]1C	none (no result: HIV Env fusion, MITF act, Wnt bcat act)
COc1ccc(N2C(=O)N3[C@H](c4ccc(Br)cc4)[C@@H]4C(=O)N(C(C)(C)C)C(=O)[C@@H]4[C@]3(Cc3ccccc3)C2=O)cc1	none
C[C@@H]1CCCCO[C@@H](CN(C)C(=O)Nc2ccc(F)cc2)[C@@H](C)CN([C@@H](C)CO)C(=O)c2cc(NC(=O)Nc3ccc(F)cc3)ccc2O1	none (no result: MITF act, Wnt bcat act)
C(=N\Nc1ccccc1)/c1ccc(N2CCOCC2)cc1	MITF act 108.9 (no result: HIV Env fusion, Wnt bcat act, GSIS activator, CFTR F508del cor)
COc1ccc(C(C)=O)cc1CC1(C)C(=O)Nc2ccc(-c3cccc(C(F)(F)F)c3)cc21 (stereo not drawn)	HIV Env fusion 79.4 (no result: MITF act)
C[C@@H]1CCCCO[C@H](CN(C)C(=O)Nc2ccc(F)cc2)[C@@H](C)CN([C@H](C)CO)C(=O)c2cc(NC(=O)Nc3ccc4c(c3)OCO4)ccc2O1	none (no result: MITF act, Wnt bcat act)
COC(=O)C1=C(C)N(Cc2ccc(C(F)(F)F)cc2)C(=NCc2ccccc2C(F)(F)F)NC1c1ccc(C(F)(F)F)cc1 (stereo not drawn)	none (no result: MITF act, GSIS activator)
O=C(NC1CCCC1)c1cc(-c2ccc(Cl)cc2Cl)on1	MITF act 97.4
O=C(Nc1nccs1)c1sc2cc(Cl)ccc2c1Cl	Wnt bcat act 76 (no result: MITF act, GSIS activator, CFTR F508del cor)
COc1ccc(CNC(=O)c2cc3c(c(-c4cccc(-c5cccc(C#N)c5)c4)n2)[C@@H](CCO)N([S@](=O)C(C)(C)C)C3)cc1	none (no result: MITF act, Wnt bcat act)
CCCc1nc2ccccc2c(C(=O)OCC(=O)NCc2ccc3c(c2)OCO3)c1CC	CFTR F508del cor 9.0
COc1ccc2c3c(n(C)c2c1)[C@@H](CO)N(CC1CC1)CC31CN(C(=O)Nc2ccc(F)cc2F)C1	none (no result: HIV Env fusion, MITF act, Wnt bcat act)
CCOc1ccc(NC(=O)c2ccco2)cc1	none (no result: Wnt bcat act, CFTR F508del cor)
CCOC(=O)c1c2c(n(Cc3ccccc3)c1C)C(=O)C(=O)c1ccccc1-2	HIV Env fusion 78.2
COc1ccccc1-c1ccc2c(c1)C(C)(Cc1cccc(C#N)c1)C(=O)N2 (stereo not drawn)	HIV Env fusion 101.4 (no result: MITF act)
Cc1ccc2cc3c(N)c(C(=O)Nc4c(C)[nH]c(=O)[nH]c4=O)sc3nc2c1	none (no result: Wnt bcat act, CFTR F508del cor)
C=CCn1c(C)nnc1SCC(=O)NC1CCCCC1	none
COc1ccc(-c2ccc(SCC(=O)N3CCCC3)nn2)cc1OC	GSIS activator 81.1 (no result: CFTR F508del cor)
CCN(CC)S(=O)(=O)c1ccc(NC(=O)c2ccc(CN3CCOCC3)cc2)cc1	HIV Env fusion 63.8 (no result: GSIS activator, CFTR F508del cor)
COc1ccc(-c2cn[nH]c2N)c(OC)c1	HIV Env fusion 81 (no result: Wnt bcat act, CFTR F508del cor)
CC[C@@]1(O)C(=O)OCc2c1cc1n(c2=O)Cc2cc3c(CN(C)C)c(O)ccc3nc2-1	CFTR F508del cor 26.0 (no result: HIV Env fusion, GSIS activator)
CCCN(C)C[C@H]1Oc2cc(C3=CCCC3)ccc2S(=O)(=O)N([C@@H](C)CO)C[C@@H]1C	none (no result: MITF act, Wnt bcat act)
CC(C)CC#Cc1ccc2c(c1)O[C@@H](CN(C)C(=O)Cc1ccncc1)[C@H](C)CN([C@@H](C)CO)S2(=O)=O	none (no result: MITF act, Wnt bcat act)
Cc1noc(C)c1S(=O)(=O)N(C)C[C@@H]1OCCCC[C@@H](C)Oc2ccc(NC(=O)Nc3ccc(C(F)(F)F)cc3)cc2C(=O)N([C@H](C)CO)C[C@H]1C	HIV Env fusion 83[16.7 µM] (no result: MITF act, Wnt bcat act)
Oc1ccc(-c2nnc(SCC3CCCCC3)o2)cc1	Wnt bcat act 53 (no result: MITF act, GSIS activator, CFTR F508del cor)
COc1ccc(CC(=O)O/N=C(\N)c2ccccc2)cc1OC	GSIS activator 50.8
CCn1c(SCC(=O)N2c3ccccc3CCc3ccccc32)nc2c1c(=O)n(C)c(=O)n2C	none (no result: Wnt bcat act, CFTR F508del cor)
Cc1ccccc1S(=O)(=O)N1C[C@H](O)COC[C@@H]2O[C@H](CC(=O)NCCc3ccccc3)CC[C@H]21	none (no result: MITF act, Wnt bcat act)
c1ccc(OCCOCCOc2ccccc2)cc1	none (no result: GSIS activator)
O=C(NCc1ccco1)/C(=C/c1ccc(C(F)(F)F)cc1)c1nc2ccccc2[nH]1	Wnt bcat act 34 (no result: CFTR F508del cor)
Cc1ccc(S(=O)(=O)C=CS(=O)(=O)c2ccc(C)cc2)cc1	GSIS activator 87.4 (no result: MITF act)
O=C(C[C@@H]1CC[C@H](NC(=O)c2cnccn2)[C@H](CO)O1)NCc1ccccc1F	none (no result: MITF act, Wnt bcat act)
C[C@H](CO)N1C[C@H](C)[C@H](CN(C)Cc2cccnc2)OCc2ccccc2-c2c(n(C)c3ccccc23)C1=O	HIV Env fusion 59[16.7 µM] (no result: MITF act, Wnt bcat act)
CCCNC(=O)Nc1ccc2c(c1)OC[C@@H](C)N(Cc1cccnc1)C[C@H](C)[C@@H](OC)CN(C)C2=O	none (no result: MITF act, Wnt bcat act)
COc1ccc(OC)c(NC(=O)C2(C)CCN2CCOc2ccccc2)c1 (stereo not drawn)	HIV Env fusion 65.5 (no result: MITF act)
Cc1ccc(OCC(=O)Nc2ccccc2F)cc1	Wnt bcat act 41.3 (no result: MITF act)
O=C(O)CCC1(CCC(=O)O)CCCC(CCC(=O)O)(CCC(=O)O)C1=O	GSIS activator 46.6
O=C(Cc1nc2ccccc2[nH]1)c1ccc(Br)cc1	MITF act 91
CCCCSc1nnc2c(n1)[nH]c1ccccc12	Wnt bcat act 62 (no result: GSIS activator, CFTR F508del cor)
C[C@@H]1CN([C@@H](C)CO)C(=O)Cc2cc(NC(=O)C3CCCCC3)ccc2O[C@H]1CN(C)S(=O)(=O)c1ccccc1	HIV Env fusion 63.0
CCCC#Cc1ccc2c(c1)O[C@@H](CN(C)S(=O)(=O)c1cccc(OC)c1)[C@@H](C)CN([C@H](C)CO)S2(=O)=O	none (no result: MITF act, Wnt bcat act)
Cc1cc(NC(=O)c2cccnc2Cl)ccc1NC(=O)c1cc2ccccc2o1	none
C[C@@H]1CCCCO[C@H](CN(C)C(=O)Nc2ccc(C(F)(F)F)cc2)[C@@H](C)CN([C@@H](C)CO)C(=O)c2cc(NS(=O)(=O)c3ccc(F)cc3)ccc2O1	none (no result: MITF act, Wnt bcat act)
O=C(NC1CCCC1)c1cc(-c2cccc(Cl)c2)on1	MITF act 127
C[C@@H]1CN([C@H](C)CO)C(=O)c2cccc(NS(=O)(=O)c3cccs3)c2O[C@@H]1CN(C)Cc1ccc(C(F)(F)F)cc1	HIV Env fusion 83.8[16.7 µM] (no result: MITF act, Wnt bcat act)
Fc1cccc(CCN2CCNC[C@@H]2Cc2ccccc2)c1	none (no result: GSIS activator)
O=C(NC1CCCCC1)C1COc2ccccc2O1 (stereo not drawn)	none
O=C(c1ccc(S(=O)(=O)Cc2cc(F)ccc2F)c([N+](=O)[O-])c1)N1CCCCC1	none (no result: Wnt bcat act, CFTR F508del cor)

Assay outcomes from PubChem.
